Pf growth 48h = P. falciparum growth inhibition at 48 hours (one generation). P. falciparum luciferase growth in erythrocytes, 48 h. Potency, µM (highest dose often 28.7 µM), inactives show at the top dose activity change, negative = inhibition, most hits filed as inhibitors. 310,000 compounds, 5.9% hits. AID 504832; note: potency is the fitted concentration of half-maximal effect; % is set by controls: 0 for no effect and ±100 for the full control effect
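In quantitative HTS format, infected erythrocytes bearing luciferase-reporter parasites were treated for a single generation at 37 C. Luminescence after adding detection reagent served as the growth measure.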
Marburg entry inh = Marburg virus entry inhibition. 300,000 compounds, 1.8% hits. Marburg virus pseudotyped entry inhibition, cell reporter. Potency, µM (series often up to 37.8 µM), without a hit: at the highest dose activity change, negative = inhibition, most hits filed as inhibitors; calls by dose curve; tested in HEK293 cells; note: potency is the fitted concentration of half-maximal effect; % is set by controls: 0 for no effect and ±100 for the full control effect
CHX counter = affects cycloheximide protein synthesis inhibition readout, counter-screen. cell reporter, cycloheximide protein synthesis inhibition counterscreen. max response, %. 300,000 compounds, 12% hits; in the data active = max response mostly above about 13%, no sharp cut-off; inactive = mostly below about 14%; note: read at 38.3 µM for the half of the compounds with a filed dose; 0% is about no effect
Shiga toxin inh = Shiga toxin inhibition. AID 2315. Vero cells, Shiga toxin protein synthesis inhibition reporter. inhibition, % at 38.7 µM. 290,000 compounds, 9.2% hits; in the data active = inhibition mostly above about 28%, no sharp cut-off; inactive = mostly below about 43%; note: 0% is about no effect
Pf growth 96h = inhibits malaria parasite growth, 96 h | 320,000 compounds, 6.9% hits | P. falciparum luciferase reporter growth, 96 h | Potency, µM (top dose mostly 28.7 µM), for the others: at the highest dose activity change, negative = inhibition, usual class: inhibitors | AID 504834; note: potency is the fitted concentration of half-maximal effect; % is set by controls: 0 for no effect and ±100 for the full control effect
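Two-generation exposure (96 h) targets delayed-death phenotype. Reporter parasites carrying integrated firefly luciferase, in red cells at 2% hematocrit and 0.05% parasitemia final, kept at 37 C, 5% CO2; luminescence loss indicates inhibition.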
LASV entry inh = Lassa virus entry inhibition. Lassa virus pseudotype entry inhibition, cell reporter. Potency, µM (series often up to 37.9 µM), for the others: at the top dose activity change, negative = inhibition, most hits filed as inhibitors. 300,000 compounds, 1.2% hits; calls by dose curve; tested in HEK293 cells; note: potency is the fitted concentration of half-maximal effect; % is set by controls: 0 for no effect and ±100 for the full control effect; nearly all actives have a fitted effect of over 50% in size
The depositor's hits bear a star; i = inactive; ? = inconclusive; . = no result shown; [ ] = remark or other dose. Compounds with a hit are over-represented: about 19% of the library has one in this group of screens. Unless noted, calls come from the whole dose curve; as a rule, active = well fitted inhibition curve with a large enough effect; inconclusive = small, poorly fitted or top-dose-only effect, or another doubt; inactive = no such curve, though single readings can be large or run the other way.

SMILES | Pf growth 48h | Marburg entry inh | CHX counter | Shiga toxin inh | Pf growth 96h | LASV entry inh
COC(=O)c1ccc(/C=C/C(=O)OCC(=O)Nc2ncc(Cl)cc2Cl)cc1 | 11.7µM* | . | . | . | ? | .
CCN(CC)c1ccc(NC(=O)CCc2nnc3ccc(N4CCCC4)nn23)c(C)c1 | 11.7µM* | . | 1.0 | -1.0 | ? | .
OC(COCC1CC=CCC1)Cn1cnc2ccccc21 (stereo unspecified) | . | ? | 1.4 | 5.6 | ? | 0.6%
CC1(C)CC(=O)c2cc(C#N)c(=O)n(-c3ccc(Cl)cc3)c2C1 | . | 2.1%[46.1 µM] | . | . | . | 27.4%[46.1 µM]
Cc1cc(/C=N\NC(=O)CC(=O)NC2CCCCC2)c(C)n1-c1ccc(Cl)c(Cl)c1 | 4.7% | ? | -2.0 | 25.8 | ? | -15.2%
Cc1n[nH]c(C)c1S(=O)(=O)N1CCCC(C(=O)N2CCN(c3ccc(Cl)cc3)CC2)C1 (stereo unspecified) | 6.57µM* | ? | -7.1 | -13.8 | 1.5% | ?
Cc1ccc(S(=O)(=O)N2CCN(C(=O)CSc3nnc(C)s3)C2)cc1 | . | . | -2.8 | -11.5 | 4.15µM* | .
CCOCc1nnc(NC(=O)C2CC(=O)N(CCc3ccc(F)cc3)C2)s1 (stereo unspecified) | 11.9% | 5.0%[46.1 µM] | -3.4 | -6.9 | -7.4% | -2.5%
Cn1cc([N+](=O)[O-])c(C(=O)Nc2nc(-c3ccc(Cl)cc3)cs2)n1 | 41.0% | ? | 17.2* | -40.7 | 0.0% | ?
COc1ccccc1-n1cnnc1SCC(=O)c1cc(C)n(Cc2cccs2)c1C | -27.9% | 3.2% | 39.0* | 37.8* | . | -2.3%
Cc1cccc(OC(=O)c2cncc(Br)c2)c1 | 9.4% | 15.2% | 11.5 | 4.2 | ? | 2.7%
COc1ccccc1N=CC1=C(O)CC(c2ccccc2)CC1=O (stereo unspecified) | 12.8% | ? | 3.3 | 7.2 | 13.1µM* | ?
FC(F)(F)c1cnc(COc2ccc(Cl)cc2Cl)c(Cl)c1 | -6.8% | 9.9% | 17.1* | 66.0* | 17.0% | 0.4%
Cc1nc2ncc(Br)cc2[nH]1 | 9.4% | ? | -3.0 | 2.2 | 4.9% | 4.4%
O=C1CC(NNC(=O)c2cccc(F)c2)C(=O)N1 (stereo unspecified) | ? | -3.3% | 10.8* | 23.9 | 10.8% | .
Cc1c(OCC(=O)Nc2cccnc2)ccc2c3c(c(=O)oc12)CCC3 | -22.8% | . | 19.8* | 23.4 | ? | .
N#Cc1ccc(CSCC(=O)O)cc1 | 10.2% | -1.2% | -1.5 | -12.4 | -5.6% | 4.6%
O=C(Nc1nc(-c2ccccn2)cs1)c1ccc(Cl)s1 | . | . | 13.2 | 121.4 | 0.37µM* | .
COc1ccc(C(=O)OCc2cc(=O)n3nc(C4CC4)sc3n2)cc1OC | . | . | . | . | . | 27.3%[46.1 µM]
Nc1nc(SCC(=O)c2ccc(Oc3ccccc3)cc2)n[nH]1 | 14.8% | 8.9% | 28.7* | 36.9 | 0.4% | 6.5%
COc1ccccc1C(=O)NCc1ccc(-c2nc3ccccc3s2)cc1 | 166.9% | -11.1% | 40.6* | 57.6* | -27.2% | -24.6%
COc1ccc(-c2nc3ccccc3s2)cc1NC(=O)c1ccccc1OC | . | ? | . | . | . | 7.4%[46.1 µM]
Cc1ccccc1NC(=O)c1ccc(F)c(S(=O)(=O)NCC2CCCO2)c1 (stereo unspecified) | 2.1% | . | -3.9 | -13.7 | 24.3% | .
C#CCNC(=O)C1=C[C@@H](c2ccc3c(c2)OCO3)[C@H](CCCO)[C@@H](OCC)O1 | 1.2% | . | -1.8 | -1.6 | ? | .
N#C/C(=C\Nc1ccc2cn[nH]c2c1)c1nc(-c2ccc(Cl)cc2)cs1 | ? | ? | -12.6 | -9.3 | 4.15µM* | -2.0%
SMILES | Pf growth 48h | Marburg entry inh | CHX counter | Shiga toxin inh | Pf growth 96h | LASV entry inh
Nc1nc(-c2ccccc2)c(N=Nc2cccnc2)s1 | -7.3% | ? | -1.0 | 22.4 | -3.2% | 0.0%
COc1ccc(-c2nnc3sc(CN4C(=O)c5ccccc5C4=O)nn23)cc1 | 9.0% | 0.9% | 11.0 | 28.6 | -3.6% | 13.7%
O=C1c2cccc3cccc(c23)C(=O)N1CC1CCN(CC(O)COc2ccc3ccccc3c2)CC1 (stereo unspecified) | -4.1% | -1.5% | 72.2* | 128.2* | 0.7% | .
Cc1cc(N2CCN(C3CCCC3)CC2)n2c(nc3ccccc32)c1C#N | 0.294µM* | -9.6% | -1.2 | -6.4 | 0.233µM* | -7.7%
CC(C)=CCN1CCN(CCC2=C(C)CCCC2(C)C)CC1CCO (stereo unspecified) | 13.1µM* | . | -2.4 | -5.1 | -14.0% | .
CC(C)c1ccc(OC(=O)c2cccc(S(=O)(=O)N3CCN(C)CC3)c2)cc1 | 8.6% | 2.4% | 11.2 | 42.1 | -4.7% | 1.7%
CSc1ccccc1NC(=O)c1cc(C(C)C)on1 | . | 8.4% | 50.3* | 116.8* | . | 11.4%
COCCN(C(=O)c1ccc(OC2CCN(S(=O)(=O)N(C)C)CC2)cc1)C(C)C | -6.9% | . | 10.8* | 17.7 | ? | .
c1cc(-c2nc3ccccc3o2)nc(-c2nc3ccccc3o2)c1 | . | -6.5% | . | . | . | .
C=CCNC(=O)CCCOc1cc(C)ccc1C | ? | 4.4% | 5.2 | -5.5 | 9.9% | -18.5%
O=C(C1CCC1)N1CCN(S(=O)(=O)c2cc(F)ccc2F)CC1 | 9.8% | -2.1% | . | . | -7.8% | 6.0%
CC(=O)NS(=O)(=O)c1ccc(NC(=S)NC(=O)Cc2ccccc2)cc1 | 0.0% | . | 1.5 | -3.4 | 6.2% | .
O=C1CC(c2ccccc2)CC(O)=C1C=NCc1ccc(Cl)c(Cl)c1 (stereo unspecified) | 5.0% | 10.5% | -6.5 | 15.2 | ? | -10.7%
Cc1cc(-c2ccccc2)c2c(=O)n(-c3ccccc3)[nH]c2n1 | 38.3% | . | 1.5 | -6.8 | 0.0037µM* | .
CCn1c(SCC(=O)Nc2cccc(C)c2)nc2ccccc2c1=O | ? | ? | 1.1 | 40.0 | -1.0% | -22.0%[46.1 µM]
Cc1cccc(C)c1NC(=O)CN(C)C(=O)c1ccc2nc[nH]c2c1 | 27.5% | 14.6% | . | . | 8.7% | 7.8%[46.1 µM]
CCCCCCn1c(-c2cccs2)n[nH]c1=S | 0.0% | -25.6%[46.1 µM] | -4.3 | -5.1 | -4.1% | -4.9%[46.1 µM]
COc1ccc(NC(=O)c2c(-c3ccccc3)noc2C)c(OC)c1 | . | -24.9% | -4.4 | -15.5 | ? | -1.9%
Clc1ccc2oc(-c3ccccn3)nc2c1 | 233.9% | -23.6% | 43.6* | 117.6* | ? | -13.0%
O=C(/C=C/Nc1ccccc1)c1ccc(Cl)cc1Cl | 257.0% | . | 41.7* | 97.5* | 271.1% | .
CCOC(=O)C1=C(C)N=c2s/c(=C\c3ccncc3)c(=O)n2C1c1ccc2c(c1)OCO2 (stereo unspecified) | 4.15µM* | -14.5% | -3.3 | -13.4 | -2.0% | -14.5%
CCOc1ncccc1C(=O)OC(C)C(=O)Nc1ccc(Cl)cn1 (stereo unspecified) | -1.8% | . | . | . | 32.4% | .
O=C(CSc1nnc(-c2ccccc2F)o1)NC1CCCCC1 | 8.8% | 4.8%[46.1 µM] | 1.2 | 26.0 | ? | ?
COc1ccc(-n2c(C)ccc2-c2ccccc2)cn1 | ? | -6.2%[46.1 µM] | 13.5 | . | ? | -16.3%[46.1 µM]
Cc1ccc(NC(=O)c2ccc(Cl)c(S(=O)(=O)NCC3CCCO3)c2)c(O)c1 (stereo unspecified) | ? | -6.0% | 1.6 | 0.8 | 6.57µM* | -25.5%
